Rows were chosen to be rich in hits. Some 11% of all compounds tested hit in one or more screens of this group.
AmpC no deterg: inhibitors of E. coli AmpC beta-lactamase without detergent | 330,000 tested, 0.52% active | Potency, µM (series often up to 57.1 µM), for the others: at the highest dose activity change, negative = inhibition, actives largely listed as inhibitors | AID 485341 | AmpC nitrocefin hydrolysis, absorbance 480 nm, 0.0001% Triton | P00811;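 note: plate controls were no compound for no effect and no enzyme for full effect; nearly all actives have a fitted effect of over 20% in size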
Target sequence (P00811 whole entry, looked up): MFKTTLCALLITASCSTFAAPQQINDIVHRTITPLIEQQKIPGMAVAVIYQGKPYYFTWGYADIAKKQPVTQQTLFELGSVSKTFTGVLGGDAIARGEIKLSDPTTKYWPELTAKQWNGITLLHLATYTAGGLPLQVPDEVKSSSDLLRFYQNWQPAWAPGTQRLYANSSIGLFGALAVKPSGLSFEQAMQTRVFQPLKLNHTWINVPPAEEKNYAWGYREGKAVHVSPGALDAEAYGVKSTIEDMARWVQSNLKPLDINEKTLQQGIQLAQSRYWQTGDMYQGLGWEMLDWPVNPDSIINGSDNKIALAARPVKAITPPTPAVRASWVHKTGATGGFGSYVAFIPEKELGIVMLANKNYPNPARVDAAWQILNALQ
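20 mM phosphate pH 7.0 + 0.01% (detergent screen) or 0.0001% Triton X-100; 5.3 nM AmpC reagent; cpd preinc 15 min RT; nitrocefin (800 uM stock) to start; A480 q20 s × 4 min; Activity was normalised to no-enzyme and no-compound control wells.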
Pf growth 48h: inhibits P. falciparum growth in the first generation, 48 h; P. falciparum luciferase growth in erythrocytes, 48 h; Potency, µM (highest dose often 28.7 µM), for inactives: at the top dose activity change, negative = inhibition, most hits filed as inhibitors; 310,000 tested, 5.9% active
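Growth was read as firefly luciferase luminescence after a 48 h, 37 C, 5% CO2 exposure of compounds to reporter-bearing P. falciparum cultures (0.1% parasitemia, 2% hematocrit final) in Albumax-supplemented RPMI 1640.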
Pf growth 96h: P. falciparum growth inhibition at 96 hour, primary screen for plastid delayed-death inhibitors; 320,000 tested, 6.9% active; Potency, µM (titrated, usually from 28.7 µM), inactives show at the highest dose activity change, negative = inhibition, usual class: inhibitors; P. falciparum luciferase reporter growth, 96 h
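Compounds incubated with erythrocytes infected by luciferase-expressing P. falciparum (2% hematocrit, 0.05% parasitemia final) for 96 hours, 37 C in 5% CO2. Growth inhibition scored as decreased luciferase luminescence.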
AmpC detergent: AmpC beta-lactamase inhibition with detergent present; AmpC hydrolysis of nitrocefin, absorbance 480 nm, 0.01% Triton; 370,000 tested, 0.041% active; Potency, µM (titrated, usually from 114 µM), for the others: top-dose activity change, negative = inhibition, usual class: inhibitors;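 note: 0% = no-compound wells and -100% = no-enzyme wells; nearly all actives have a fitted effect of over 25% in size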
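AmpC (5.3 nM in the dispensed reagent) in 20 mM phosphate pH 7.0 with 0.01% (detergent screen) or 0.0001% Triton X-100 was preincubated with compounds for 15 min at room temperature. Nitrocefin was then added from an 800 uM solution, and hydrolysis was followed at 480 nm.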
AMA1 RON2 block: AMA1-RON2 (P. falciparum) interaction inhibition | AlphaScreen AMA1-biotinylated RON2 peptide binding | Potency, µM (top dose mostly 58.2 µM), without a hit: top-dose activity change, negative = inhibition, most hits filed as inhibitors | 360,000 tested, 0.2% active | AID 720542;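 note: 0% = vehicle wells and -100% = peptide control; nearly all actives have a fitted effect of over 45% in size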
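AMA1 (3D7) with his tag at 25 nM final met compounds first, then biotinylated RON2 peptide at 25 nM; detection used donor plus acceptor beads, 10 µg/mL apiece, read by AlphaScreen after 30 min at room temperature.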
HCV inh: inhibitors of hepatitis C virus infection; Huh7.5.1 HCVcc-Cre infection, luciferase reporter, 44 h; Potency, µM (doses to about 41.8 µM), for the others: top-dose activity change, negative = inhibition, hits mostly inhibitors; 340,000 tested, 3.4% active; AID 651820
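1,000 cells/well; 4 h culture; + compound; + HCVcc-Cre (~0.5 moi); 44 h; luciferase substrate, RT 15 min; read 15 sec.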
An asterisk follows results filed as active; ? = inconclusive; nt = no result shown; [ ] = dose if it differs, or a comment. Calls come from the whole dose curve; as a rule, active = well fitted curve in the direction sought with a large enough effect; inconclusive = small, poorly fitted or top-dose-only effect, or another doubt; inactive = no such curve, though single readings can be large; an effect the other way counts as inactive or inconclusive. Unless noted, % is set by controls: 0 for no effect and ±100 for the full control effect; potency is the fitted concentration of half-maximal effect.

SMILES | AmpC no deterg | Pf growth 48h | Pf growth 96h | AmpC detergent | AMA1 RON2 block | HCV inh
Clc1cccc(Nc2ncnc3ccc(Br)cc23)c1 | -52.0% | 3.7µM* | 4.15µM* | 0.5% | 33.8% | ?
CCCNS(=O)(=O)c1ccc(NC(=O)c2ccccn2)cc1 | -6.6% | 76.9% | 10.4µM* | -8.9% | 18.8% | -8.1%
O=c1[nH]c(CN2CCN(C/C=C/c3ccccc3)CC2)nc2ccccc12 | -1.3% | -18.4% | nt | 2.1% | 24.4% | -18.4%
Cc1ccc2oc(=O)c3cc(C(=O)N(Cc4ccccc4)C(C)C)sc3c2c1 | nt | nt | nt | 7.4% | nt | nt
C/C(=N\NC(=S)NC1CCCCC1)c1ccc(Cl)c(Cl)c1 | -11.4% | 2.33µM* | 4.15µM* | -14.7% | 70.7% | -0.6%
CCCC(=O)Nc1ccc(S(=O)(=O)Nc2nccs2)cc1 | nt | nt | nt | nt | 1.8% | 5.5%
Cc1ccc(C(=O)NC(=S)Nc2ccc(N3CCOCC3)cc2)cc1C | -9.2%[2.29 µM] | -2.9% | ? | ? | -8.4% | 7.94µM*
C/C(=N\NC(=S)NC1CCCCC1)c1cccs1 | -22.8%[2.29 µM] | ? | ? | 5.8% | 44.5% | ?
Cc1ccc(-n2nnnc2-c2cnc(N3CCCC3)nc2C(F)(F)F)cc1 | 60.9% | nt | 4.6% | 0.4% | 40.8% | 11.2µM*
O=C(Cn1ncc2c3ccccc3n(Cc3cccc(Cl)c3)c2c1=O)NC1CCCCCC1 | nt | nt | nt | 22.2% | nt | nt
CN1/C(=C\C=C2/C(=O)Oc3ccccc3C2=O)C(C)(C)c2ccccc21 | -9.8% | 11.7µM* | ? | -9.3% | -5.6% | -3.5%
Cc1ccc(NC(=O)c2cccs2)cc1NC(=O)c1ccc(F)cc1 | -43.4% | -7.2% | 10.4µM* | ? | -0.3% | ?
Cc1cc(C)nc(NCCCc2ccccc2)n1 | -13.8% | -27.4% | 13.1µM* | -2.2% | 3.3% | 0.8%
COc1ccc(N(C)S(=O)(=O)c2ccc3c(c2)n(C)c(=O)c(=O)n3C)cc1 | nt | nt | nt | -0.3% | nt | nt
Cc1cc(C)cc(C(=O)n2nc(C)c(S(=O)(=O)N3CCCCCC3)c2C)c1 | nt | nt | nt | -0.4% | nt | nt
CC(=O)c1cccc(NC(=O)N2CCCC2C(=O)Nc2cccc(C)c2C)c1 (stereo unspecified) | -4.4% | 3.4% | 2.94µM* | -7.7% | -5.7% | -10.0%
CC(C)Cc1nn2cc(-c3cccc(Br)c3)nc2s1 | nt | nt | nt | 17.3% | nt | nt
CC1CCCCN1CCNC(=O)c1ccc2c(=O)n(CCc3ccccc3)c(=O)[nH]c2c1 (stereo unspecified) | -2.0% | -18.3% | -15.5% | 1.6% | 6.1% | 11.2µM*
Cc1ccc(OCc2nc(C#N)c(NCc3ccc4c(c3)OCO4)o2)cc1 | -35.1% | -14.7% | 11.7% | -2.1% | ? | ?
CN(C1CCCCC1)S(=O)(=O)c1ccc2c(c1)c(=O)c(C(=O)NCCc1ccccc1)cn2C | nt | nt | nt | 2.2% | nt | nt
Cc1ccc(S(=O)(=O)Nc2cc(=O)[nH]c(SCc3ccccc3Cl)n2)cc1 | 10µM* | -4.6% | 0.0% | ? | -4.5% | ?
COc1ccc(Nc2nnc(SCC3CCCCO3)s2)cc1 (stereo unspecified) | -25.3% | 3.7µM* | 13.1µM* | 4.6% | -4.8% | 0.8%
COc1cccc(C(=O)Nc2cc(NC(=O)c3cccs3)ccc2C)c1 | -37.2% | -5.8% | ? | ? | -1.5% | -15.5%
O=C(Nc1ccc2nc(SCC(=O)N3CCc4ccccc43)sc2c1)c1ccc(F)cc1 | nt | nt | nt | 21.2% | nt | nt
CCC1Nc2ncnc(N3CCN(c4ccccc4)CC3)c2N(Cc2ccc(Br)cc2)C1=O (stereo unspecified) | 61.7% | 11.7µM* | ? | -3.7% | -26.7% | 6.8%
SMILES | AmpC no deterg | Pf growth 48h | Pf growth 96h | AmpC detergent | AMA1 RON2 block | HCV inh
COc1ccccc1C(CNC(=O)C(C)(C)Oc1ccc(Cl)cc1)N1CCCC1 (stereo unspecified) | 66.0% | 13.1µM* | ? | -14.6% | 12.6% | ?
COc1ccc(C(CNC(=O)c2cc3ccccc3o2)N2CCCCC2)cc1 (stereo unspecified) | -19.4% | 1.1% | 24.5% | 3.3% | 1.0% | 15.8µM*
O=C(Nc1ccccc1)Nc1cccc(C(F)(F)F)c1 | -42.5% | ? | 63.0% | -0.5% | 1.0% | ?
CCCOc1ccc(C(=O)Nc2ccc(S(=O)(=O)NC3=NCCCCC3)cc2)cc1 | 29.0% | 5.86µM* | 10.4µM* | -0.1% | -9.4% | ?
COc1ccccc1Cc1nc2ccccc2nc1SCC(=O)Nc1ccccc1C(F)(F)F | nt | nt | nt | -1.4% | nt | nt
Cc1ccc(C(=O)N(C)Cc2ccc(N3CCOCC3)cc2)cc1S(=O)(=O)NCc1ccccc1 | 9.2% | 10.4µM* | ? | 1.4% | 4.6% | ?
CC[N+](C)(C)Cc1ccccc1Br | -21.7% | ? | 3.22µM* | -11.5% | -2.6% | -11.4%[8.37 µM]
Fc1ccc(CNc2nc(-c3cccnc3)nc3ccccc23)cc1 | -27.3% | 11.7µM* | ? | -12.1% | 2.6% | 11.2µM*
CCNC(=O)Cn1c(=O)c2c(ncn2Cc2ccccc2)n(Cc2ccccc2)c1=O | -5.5% | ? | 1.04µM* | -5.9% | 2.3% | 26.9%
Cc1ccc(C(=O)CN2C(=O)c3ccccc3S2(=O)=O)cc1 | -10.9% | 3.7µM* | 75.9% | -1.1% | -6.0% | 25.3%
CC1=C(C(=O)Nc2cccnc2)C(c2ccccc2)n2nc(SCc3ccccc3Cl)nc2N1 (stereo unspecified) | nt | nt | nt | -5.3% | nt | nt
CC(C)(C)c1ccc(C(=O)Nc2ccc(N3CCOCC3)cc2)cc1 | 33.1% | nt | ? | -4.5% | -5.3% | 1.78µM*
O=C(NCCC1=CCCCC1)c1cc(COc2ccc(F)cc2Cl)on1 | -16.7% | 4.0% | ? | ? | 45.6% | ?
COc1ccc(NC(=O)CN(C)C(=O)c2cccc(S(=O)(=O)N3CCN(Cc4ccccc4)CC3)c2)cc1 | -12.1% | -7.6% | -78.3% | -1.5% | 23.6% | ?
N#Cc1c(C(F)(F)F)cc(-c2cccs2)nc1SCc1ccccc1F | nt | nt | nt | 23.4% | nt | nt
CN(c1ccccc1)S(=O)(=O)c1ccc(C(=O)Nc2nnc(-c3ccco3)o2)cc1 | -35.8% | ? | 7.38µM* | -0.5% | 33.7% | ?
COc1ccc(N2CSC3=C(C#N)C(c4cc(OC)ccc4OC)CC(=O)N3C2)c(OC)c1 (stereo unspecified) | -13.8% | nt | 13.1µM* | ? | 44.2% | ?

Assay outcomes deposited in PubChem by National Center for Advancing Translational Sciences (NCATS).
